# Experimental data published in PubChem BioAssay (EPA / NIEHS).
# “And” between values parts separate entries of the source, which are not always exact repeats. Identical values can stand only once. The source holds several records for some structures; these can differ, active in one and inactive in another. The source made the active and inactive calls. Rule for the calls: active = hit-call score of the fitted dose curve at least 0.9, where 1 is the maximum; inactive = score below 0.9.
# Legend:
# [1] = read-out: Interleukin-8 (IL8), CXCL8 (gene 3576); test: BSK_BF4T_IL8: BioMAP Diversity Plus: BF4T Assay for Interleukin-8 (IL8) Biomarker Activity (AID 2284263); conditions: primary human bronchial epithelial cells with fibroblasts
# Outline: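 Human bronchial epithelial cells with dermal fibroblasts co-culture; IL-8 measured by ELISA 24 hours after dosing, fitted vs DMSO. Cytotoxicity tracked in parallel cultures by SRB total-protein staining.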
# [2] = read-out: Interleukin-1 alpha (IL1a), IL1A (gene 3552); test: BSK_BF4T_IL1a: BioMAP Diversity Plus: BF4T Assay for Interleukin-1 alpha (IL1a) Biomarker Activity (AID 2284264); conditions: primary human bronchial epithelial cells with fibroblasts
# Outline: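 Human bronchial epithelial cells co-cultured with dermal fibroblasts, dosed and read at 24 h. Secreted/surface IL-1α quantified by ELISA; gain-of-signal fitted relative to DMSO baseline. Parallel SRB total-protein staining tracked cytotoxicity.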
# [3] = read-out: Decorin, DCN (gene 1634); test: BSK_MyoF_Decorin: BioMAP Diversity Plus: MyoF Assay for Decorin Biomarker Activity (AID 2284265); conditions: primary human lung fibroblasts
# Outline: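 Decorin protein was quantified by ELISA 24 h after chemical addition to primary human lung fibroblasts and analysed as increase over DMSO. Cytotoxicity was tracked in parallel cultures by SRB total-protein staining read at 560 nm.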
# [4] = read-out: KRT18 (gene 3875); test: BSK_BF4T_Keratin818: BioMAP Diversity Plus: BF4T Assay for Keratin 818 Biomarker Activity (AID 2284266); conditions: primary human bronchial epithelial cells with fibroblasts
# Outline: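 Co-culture of human bronchial epithelial cells and dermal fibroblasts, chemical exposure 24 h. Keratin 8/18 measured by ELISA; positive-direction fit vs DMSO. SRB total protein run in parallel cultures for cytotoxicity.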
# [5] = BSK_MyoF_SRB: Viability Assessment in the BioMAP Diversity Plus: MyoF Assay (AID 2284267); conditions: primary human lung fibroblasts;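 note: total protein by SRB absorbance in parallel cultures as cytotoxicity measure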
# Outline: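 Human lung fibroblasts, 24 h after chemical dosing; total protein measured by 0.1% sulforhodamine B staining after 10% TCA fixation, read at 560 nm, fitted relative to DMSO baseline.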
# [6] = read-out: Matrix Metallopeptidase 1 (MMP1), MMP1 (gene 4312); test: BSK_MyoF_MMP1: BioMAP Diversity Plus: MyoF Assay for Matrix Metallopeptidase 1 (MMP1) Biomarker Activity (AID 2284268); conditions: primary human lung fibroblasts
# Outline: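 Human lung fibroblasts (MyoF system) exposed to chemical for 24 h in 96-well format; MMP1 biomarker quantified by ELISA, with activity fitted in the positive direction relative to DMSO baseline.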
# [7] = read-out: TIMP metallopeptidase inhibitor 1 (TIMP1), TIMP1 (gene 7076); test: BSK_MyoF_TIMP1: BioMAP Diversity Plus: MyoF Assay for TIMP metallopeptidase inhibitor 1 (TIMP1) Biomarker Activity (AID 2284269); conditions: primary human lung fibroblasts
# Outline: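 Primary human lung fibroblasts, MyoF multiplex system; chemical exposure 24 h; TIMP-1 by ELISA; positive fitting direction vs DMSO control.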
# [8] = read-out: Matrix Metallopeptidase 3 (MMP3), MMP3 (gene 4314); test: BSK_BF4T_MMP3: BioMAP Diversity Plus: BF4T Assay for Matrix Metallopeptidase 3 (MMP3) Biomarker Activity (AID 2284271); conditions: primary human bronchial epithelial cells with fibroblasts
# Outline: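 Co-culture of human bronchial epithelial cells and dermal fibroblasts dosed 24 h; MMP-3 measured by ELISA, positive-direction fit versus DMSO. Cytotoxicity tracked by SRB total-protein staining (560 nm) in parallel cultures.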
# [9] = read-out: Tissue plasminogen activator (tPA), PLAT (gene 5327); test: BSK_BF4T_tPA: BioMAP Diversity Plus: BF4T Assay for Tissue plasminogen activator (tPA) Biomarker Activity (AID 2284272); conditions: primary human bronchial epithelial cells with fibroblasts
# Outline: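 tPA level quantified by ELISA at 24 h post-treatment in bronchial epithelial/dermal fibroblast co-cultures, gain of signal scored against DMSO baseline. Parallel cultures stained with 0.1% SRB (560 nm) to flag overt cytotoxicity.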
# [10] = read-out: urokinase Plasminogen Activator (uPA), PLAU (gene 5328); test: BSK_BF4T_uPA: BioMAP Diversity Plus: BF4T Assay for urokinase Plasminogen Activator (uPA) Biomarker Activity (AID 2284275); conditions: primary human bronchial epithelial cells with fibroblasts
# Outline: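 Co-culture of human bronchial epithelial cells and dermal fibroblasts; uPA quantified by ELISA 24 hours after dosing, fitted relative to DMSO. Parallel SRB total-protein staining assessed overt cytotoxicity.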
# [11] = read-out: Matrix Metallopeptidase 9 (MMP9), MMP9 (gene 4318); test: BSK_BF4T_MMP9: BioMAP Diversity Plus: BF4T Assay for Matrix Metallopeptidase 9 (MMP9) Biomarker Activity (AID 2284276); conditions: primary human bronchial epithelial cells with fibroblasts
# Outline: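 Co-culture of human bronchial epithelial cells and dermal fibroblasts dosed for 24 h; MMP-9 quantified by ELISA and fitted upward versus DMSO. Cytotoxicity monitored in parallel cultures by SRB total-protein staining at the biomarker time point.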
# [12] = read-out: Interleukin-8 (IL8), CXCL8 (gene 3576); test: BSK_IMphg_IL8: BioMAP Diversity Plus: IMphg Assay for Interleukin-8 (IL8) Biomarker Activity (AID 2284277); conditions: primary human endothelial cells with macrophages
# Outline: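 Co-culture of human venular endothelial cells and macrophages exposed to chemicals for 24 h; IL-8 quantified by ELISA and compared against the DMSO baseline, with SRB total-protein staining in parallel cultures for cytotoxicity.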
# [13] = read-out: Intercellular Adhesion Molecule 1 (ICAM1), ICAM1 (gene 3383); test: BSK_BE3C_ICAM1: BioMAP Diversity Plus: BE3C Assay for Intercellular Adhesion Molecule 1 (ICAM1) Biomarker Activity (AID 2284278); conditions: primary human bronchial epithelial cells;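 for outcome: cell-surface ICAM-1 protein level quantified by ELISA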
# Outline: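 Primary human bronchial epithelial cells in BE3C system, 24 h after chemical dosing; cell-surface ICAM-1 measured by ELISA relative to DMSO. Parallel SRB staining (0.1% SRB after 10% TCA fixation, read at 560 nm) assessed cytotoxicity.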
# [14] = read-out: Interferon-inducible T-cell alpha chemoattractant (ITAC), CXCL11 (gene 6373); test: BSK_BE3C_ITAC: BioMAP Diversity Plus: BE3C Assay for Interferon-inducible T-cell alpha chemoattractant (ITAC) Biomarker Activity (AID 2284279); conditions: primary human bronchial epithelial cells
# Outline: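 Steps: dose human bronchial epithelial cells with chemical; incubate 24 h; measure I-TAC by ELISA; fit endpoint in positive direction against DMSO control. Cytotoxicity was checked in parallel cultures by SRB staining at harvest.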
# [15] = read-out: Interleukin-8 (IL8), CXCL8 (gene 3576); test: BSK_BE3C_IL8: BioMAP Diversity Plus: BE3C Assay for Interleukin-8 (IL8) Biomarker Activity (AID 2284280); conditions: primary human bronchial epithelial cells
# Outline: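 Primary human bronchial epithelial cells (BE3C system) exposed 24 h; IL-8 measured by ELISA and fitted in positive direction versus DMSO. Overt cytotoxicity assessed by SRB total-protein staining in parallel cultures.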
# [16] = read-out: Epidermal growth factor receptor (EGFR), EGFR (gene 1956); test: BSK_BE3C_EGFR: BioMAP Diversity Plus: BE3C Assay for Epidermal growth factor receptor (EGFR) Biomarker Activity (AID 2284281); conditions: primary human bronchial epithelial cells
# Outline: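 Human primary bronchial epithelial cells (BE3C system) dosed with chemicals; EGFR measured by ELISA at 24 h, fitted in the positive direction relative to DMSO. Cytotoxicity tracked in parallel cultures by SRB total-protein staining.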
# [17] = read-out: KRT18 (gene 3875); test: BSK_BE3C_Keratin818: BioMAP Diversity Plus: BE3C Assay for Keratin 818 Biomarker Activity (AID 2284282); conditions: primary human bronchial epithelial cells
# Outline: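 Primary human bronchial epithelial cells treated 24 h; Keratin 8/18 quantified by ELISA, fit relative to DMSO. Cytotoxicity tracked in parallel cultures by sulforhodamine B total-protein staining.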
# [18] = read-out: Plasminogen Activator Inhibitor-1 (PAI1), SERPINE1 (gene 5054); test: BSK_BF4T_PAI1: BioMAP Diversity Plus: BF4T Assay for Plasminogen Activator Inhibitor-1 (PAI1) Biomarker Activity (AID 2284273); conditions: primary human bronchial epithelial cells with fibroblasts
# Outline: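 Co-culture of human bronchial epithelial cells and dermal fibroblasts exposed to compound for 24 h. PAI-1 measured by ELISA; activity fitted in positive direction versus DMSO. Parallel SRB staining assessed overt cytotoxicity.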
# [19] = read-out: Matrix Metallopeptidase 1 (MMP1), MMP1 (gene 4312); test: BSK_BF4T_MMP1: BioMAP Diversity Plus: BF4T Assay for Matrix Metallopeptidase 1 (MMP1) Biomarker Activity (AID 2284270); conditions: primary human bronchial epithelial cells with fibroblasts
# Outline: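 Co-culture of human bronchial epithelial cells and dermal fibroblasts; MMP-1 levels measured by ELISA 24 hours after chemical dosing, relative to DMSO. Cytotoxicity checked in parallel cultures by SRB total-protein staining.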
# [20] = BSK_BF4T_SRB: Viability Assessment in the BioMAP Diversity Plus: BF4T Assay (AID 2284274); conditions: primary human bronchial epithelial cells with fibroblasts
# Outline: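 Co-culture of human bronchial epithelial cells and dermal fibroblasts (BioMAP BF4T) exposed 24 h. Total protein by sulforhodamine B staining (0.1% SRB after 10% TCA fixation, 560 nm) in parallel cultures; fitted vs DMSO.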
smiles,measurement,setting,value
O=C(O)C(F)(OC(F)(F)C(F)(OC(F)(F)C(F)(OC(F)(F)C(F)(F)C(F)(F)F)C(F)(F)F)C(F)(F)F)C(F)(F)F (stereo unspecified),outcome,[1],inactive
same,outcome,[2],inactive
same,outcome,[3],inactive
same,outcome,[4],inactive
same,outcome,[5],inactive
same,outcome,[6],inactive
same,outcome,[7],inactive
same,outcome,[8],inactive
same,outcome,[9],inactive
same,outcome,[10],inactive
same,outcome,[11],inactive
same,outcome,[12],inactive
same,outcome,[13],inactive
same,outcome,[14],inactive
same,outcome,[15],inactive
same,outcome,[16],inactive
same,outcome,[17],inactive
FC(F)(F)C(F)(F)C(F)(F)C(F)(F)C(F)(F)C(F)(F)CCS,outcome,[1],inactive
same,AC50,[2],10.9 µM (active)
same,outcome,[2],inactive
same,outcome,[3],inactive
same,outcome,[4],inactive
same,outcome,[6],inactive
same,outcome,[8],inactive
same,outcome,[9],inactive
same,outcome,[10],inactive
same,outcome,[11],inactive
same,AC50,[12],876 nM (active)
same,outcome,[12],inactive
same,outcome,[13],inactive
same,outcome,[14],inactive
same,outcome,[15],inactive
same,outcome,[16],inactive
same,outcome,[17],inactive
FC(F)(F)C(F)(F)C(F)(F)C(F)(F)C(F)(F)CCI,outcome,[1],inactive
same,outcome,[2],inactive
same,outcome,[3],inactive
same,outcome,[4],inactive
same,outcome,[5],inactive
same,outcome,[6],inactive
same,outcome,[7],inactive
same,outcome,[8],inactive
same,outcome,[9],inactive
same,outcome,[18],inactive
same,outcome,[10],inactive
same,outcome,[11],inactive
same,outcome,[12],inactive
same,outcome,[13],inactive
same,outcome,[14],inactive
same,outcome,[15],inactive
same,outcome,[16],inactive
same,outcome,[17],inactive
OCC(F)(F)C(F)(F)C(F)(F)C(F)F,outcome,[1],inactive
same,outcome,[2],inactive
same,AC50,[3],5.95 µM (active)
same,outcome,[3],inactive
same,outcome,[4],inactive
same,outcome,[6],inactive
same,outcome,[19],inactive
same,outcome,[8],inactive
same,outcome,[9],inactive
same,outcome,[11],inactive
same,outcome,[12],inactive
same,outcome,[13],inactive
same,outcome,[14],inactive
same,AC50,[15],14.5 µM (active)
same,outcome,[15],inactive
same,outcome,[16],inactive
same,outcome,[17],inactive
O=C(Cl)C(F)(F)C(F)(F)C(F)(F)C(F)(F)C(F)(F)C(F)(F)C(F)(F)C(F)(F)F,outcome,[1],inactive
same,AC50,[2],45.4 µM (active) and 45.6 µM (active) and 56.8 µM (active)
same,outcome,[3],inactive
same,AC50,[4],44.5 µM (active) and 46.1 µM (active) and 44.3 µM (active)
same,AC50,[5],26 µM (active) and 21.7 µM (active) and 20.3 µM (active)
same,outcome,[6],inactive
same,outcome,[8],inactive
same,AC50,[9],28 µM (active) and 22.9 µM (active) and 20.9 µM (active)
same,outcome,[18],inactive
same,AC50,[11],46.1 µM (active) and 52.4 µM (active) and 49.7 µM (active)
same,AC50,[12],6.67 µM (active) and 5.95 µM (active) and 19.6 µM (active)
same,AC50,[13],50.4 µM (active) and 58.6 µM (active) and 57.1 µM (active)
same,AC50,[14],48.3 µM (active) and 46.7 µM (active) and 48.2 µM (active)
same,AC50,[15],30 µM (active) and 43.4 µM (active) and 38.6 µM (active)
same,AC50,[16],39 µM (active) and 43.6 µM (active) and 45.5 µM (active)
same,AC50,[17],47.8 µM (active) and 43.9 µM (active) and 46.8 µM (active)
FC(F)(F)C(F)(F)C(F)(F)C(F)(F)C(F)(F)C(F)(F)C(F)(F)C(F)(F)F,outcome,[1],inactive
same,outcome,[2],inactive
same,outcome,[3],inactive
same,outcome,[4],inactive
same,outcome,[6],inactive
same,outcome,[7],inactive
same,outcome,[8],inactive
same,outcome,[9],inactive
same,outcome,[20],inactive
same,outcome,[11],inactive
same,outcome,[12],inactive
same,outcome,[13],inactive
same,outcome,[14],inactive
same,outcome,[15],inactive
same,outcome,[16],inactive
same,outcome,[17],inactive
